# SKOV3 invasion = Primary qHTS assay for Inhibitors of ovarian cancer metastasis using an organotypic tumor microenvironment (TME) model; SKOV3ip1-GFP adhesion/invasion on 3D omental model, fluorescence; Potency, µM (doses to about 45.8 µM), for inactives: top-dose activity change, negative = inhibition, hits mostly inhibitors; 0.1% of 46,000 active; AID 1963576, 2024;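 note: potency is the fitted concentration of half-maximal effect; plate controls were DMSO wells for no effect and tomatine positive control wells for full effect; nearly all actives have a fitted effect of over 65% in size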
#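 A 3D layer of primary human omental fibroblasts, mesothelial cells, fibronectin and collagen I, grown 48 hr, received SKOV3ip1-GFP cells in serum-free medium plus compounds at 0.36-46 umol/L. After 2 hr RT and 16 hr 37 C, fixed adherent GFP cells were counted; normalized to DMSO and tomatine.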
# HTT promoter inh = Primary qHTS for Identification of Small Molecule Inhibitors of Huntingtin Promoter Activity; HEK293 HTT promoter firefly luciferase reporter, 24 h; Potency, µM (doses to about 57.5 µM), inactives show top-dose activity change, negative = inhibition, most hits filed as inhibitors; 0.93% of 48,000 active; note: potency is the fitted concentration of half-maximal effect; nearly all actives have a fitted effect of over 50% in size
#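 HEK293 cells carrying firefly luciferase reporters were seeded at 2,500 per well in Opti-MEM and cultured for 24 h. They were then treated with compounds at up to 57.5 uM final for 24 h at 37 degrees C before Dual-Glo luminescence readout.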
# HTT-AS promoter = Primary qHTS for Identification of Small Molecule Activators of Huntingtin-Antisense Promoter Activity; AID 1508624, 2021; HEK293 HTT-AS promoter firefly luciferase reporter, 24 h; response scale: percent change from vehicle, -100% = no light; 0.24% of 48,000 active; Potency, µM (top dose mostly 57.5 µM), without a hit: at the highest dose activity change, positive = activation, hits mostly activators; note: potency is the fitted concentration of half-maximal effect; nearly all actives have a fitted effect of over 55% in size
#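 Luminescence was read after Dual-Glo reagent and a 10 min room-temperature incubation. Values were normalized to vehicle (0% activity) and zero RLU (-100% activity). Reporter HEK293 cells had been exposed to compounds (up to 57.5 uM final) for 24 h.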
# GPR32 ag = qHTS for Agonists of Human Resolvin D1 Receptor DRV1; Probable G-protein coupled receptor 32 (Homo sapiens), O75388; CHO-K1 GPR32 beta-arrestin PathHunter luminescence, 90 min; zero percent set by DMSO-only wells; activation, % at 76.9 µM; 2.5% of 48,000 active; AID 1346428, 2018;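 active = activation of at least 60% and not above a set upper limit, about 1 call in 100 departs from these limits; inconclusive = activation of 40% to 60%, or above that upper limit; inactive = activation under 40%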; note: 0% is about no effect
# Target sequence (O75388 whole entry, looked up): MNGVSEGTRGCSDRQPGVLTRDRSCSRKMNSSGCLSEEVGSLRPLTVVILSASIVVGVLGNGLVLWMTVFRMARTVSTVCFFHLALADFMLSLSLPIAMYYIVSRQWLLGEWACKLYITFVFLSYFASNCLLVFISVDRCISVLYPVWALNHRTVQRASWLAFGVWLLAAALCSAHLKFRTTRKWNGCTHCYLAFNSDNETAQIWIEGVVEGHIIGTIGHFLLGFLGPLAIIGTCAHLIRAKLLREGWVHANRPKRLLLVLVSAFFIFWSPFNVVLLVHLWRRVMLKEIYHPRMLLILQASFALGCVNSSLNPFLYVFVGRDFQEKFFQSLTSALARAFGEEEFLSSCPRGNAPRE
#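 Luminescent readout of beta-Gal complementation quantifies ligand-induced beta-arrestin association with GPR32 in CHO-K1 cells; 90 min compound incubation at 37 °C, detection 1 h at room temperature.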
# NTMT1 inh = Primary qHTS for Inhibitors of N-terminal methyltransferase 1 (NTMT1): MTaseGlo Assay | NTMT1 MTase-Glo SAH luminescence, purified enzyme | Potency, µM (highest dose often 114 µM), without a hit: top-dose activity change, negative = inhibition, most hits filed as inhibitors | 2.5% of 59,000 active | AID 1645870, 2021;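 note: potency is the fitted concentration of half-maximal effect; plate controls were DMSO vehicle for no effect and no enzyme for full effect; nearly all actives have a fitted effect of over 65% in size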
# Target sequence (Q9BV86 whole entry, looked up): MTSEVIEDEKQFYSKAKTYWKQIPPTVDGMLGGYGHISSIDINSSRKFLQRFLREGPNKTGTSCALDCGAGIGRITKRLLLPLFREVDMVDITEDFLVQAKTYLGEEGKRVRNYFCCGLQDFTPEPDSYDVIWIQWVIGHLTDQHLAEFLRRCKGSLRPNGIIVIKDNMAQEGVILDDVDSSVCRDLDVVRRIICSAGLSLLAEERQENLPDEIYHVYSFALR
# Numbers without * were called inactive; i = inactive; ? = inconclusive; nt = no result shown; ! = a repeat was not active; [ ] = remark or other dose. A selection: hits, their analogues and other compounds. The true share with any hit is near 4.5%. Unless noted, calls come from the whole dose curve; as a rule, active = well fitted curve in the direction sought with a large enough effect; inconclusive = small, poorly fitted or top-dose-only effect, or another doubt; inactive = no such curve, though single readings can be large; an effect the other way counts as inactive or inconclusive.
SMILES,SKOV3 invasion,HTT promoter inh,HTT-AS promoter,GPR32 ag,NTMT1 inh
Cc1ccc(CN(C(=O)c2ccc(C(C)(C)C)cc2)c2ccccn2)o1,1%,?,-54%,1,-13%
COc1ccccc1CNC(=O)Cn1c(=O)ccc2cc(S(=O)(=O)N3CCC(C)CC3)ccc21,i,9%,-7%,-5,-3%
Cc1c2oc3c(C)ccc(C(=O)NC4C(=O)NC(C(C)C)C(=O)N5CCCC5C(=O)N(C)CC(=O)N(C)C(C(C)C)C(=O)OC4C)c3nc-2c(C(=O)NC2C(=O)NC(C(C)C)C(=O)N3CCCC3C(=O)N(C)CC(=O)N(C)C(C(C)C)C(=O)OC2C)c(N)c1=O (stereo not given),-13%,-40%,?,nt,1%[57.5 µM]
CCc1ccccc1NC(=O)CCc1c(C)nc2cc(-c3ccccc3)nn2c1C,i,?,-57%,22,15%
OCc1cc(C(O)CNCCCCCCOCCCCc2ccccc2)ccc1O (stereo not given),nt,-8%,-13%,108*!,?
O=C(CSc1nc(-c2ccc(F)cc2)nc2c1Cc1ccccc1O2)Nc1cccc(C(=O)O)c1,i,-1%,-7%,0,6.3µM*
CCC(=O)Nc1ccc2nc(SCCOc3cccc(C)c3)sc2c1,-14%,?,-30%,86*,-2%
CCOc1ccc2c(c1)NC(c1ccc(OCC)c(OCC)c1)=NC(c1ccc(F)cc1)=N2,-14%,41%,?,-35,-1%
O=C(Cn1c(=O)n(Cc2nc(-c3ccccc3)no2)c(=O)c2cc3c(cc21)OCO3)Nc1ccccc1,13%,-6%,-10%,-14,-1%
CN(C/C=C/C#CC(C)(C)C)Cc1cccc2ccccc12,nt,3%,-10%,95*,20%[57.5 µM]
O=C(NCCc1ccc(Cl)cc1)c1ccc(CS(=O)(=O)Cc2ccccc2F)o1,-4%,-20%,-27%,111*,4%
COc1ccc2c(c1)C=C1Cn3c-2c(C2CCCCC2)c2ccc(cc23)C(=O)NS(=O)(=O)N(C)CCOCCN(C)C1=O,nt,nt,nt,nt,45µM*
CCOC(=O)c1ccc(NC(=O)c2c(NCc3cccc(OC)c3OC)sc3c2CCC3)cc1,-3%,0%,-3%,-12,56µM*
CCN(CC)CCOc1ccc(/C(=C(\Cl)c2ccccc2)c2ccccc2)cc1,nt,-21%,-24%,91*,?
Fc1ccc(-n2ncc3c(NCCCn4ccnc4)ncnc32)cc1,27%,17%,2.8µM*,?,5%
CC(=O)Nc1cccc(NC(=O)Cc2csc(COc3cccc(C)c3)n2)c1,2%,?,-17%,69*,-2%
COc1ccc(CCNC(=O)c2c(O)nc3c(C)cccn3c2=O)cc1,1%,2%,26%,2,4%
Cc1cncc2cccc(S(=O)(=O)N3CCCNC[C@@H]3C)c12,nt,nt,nt,nt,79µM*
Nc1ccc(S(=O)(=O)c2ccc(N)cc2)cc1,nt,4%,-3%,2,22%[57.5 µM]
COc1ccc(CN2CCN(C(c3ccc(F)cc3)c3ccc(F)cc3)CC2)c(OC)c1OC,nt,-26%,-27%,78*,-2%[57.5 µM]
COc1ccc(OC)c(CCNC(=O)CS(=O)(=O)Cc2nc(-c3cccc(Cl)c3)oc2C)c1,i,-31%,-12%,88*,4%
Cc1cc(C)c(Cn2c(CCNC(=O)c3ccco3)nc3ccccc32)c(C)c1,-19%,nt,nt,68*,nt
COc1cccc(-c2cc(C(=O)NCc3ccccc3)no2)c1,2%,nt,nt,34,nt
CN1CCN(c2cccc(Nc3nn4c(=O)c5ccc(F)cc5nc4s3)c2)CC1,nt,nt,nt,nt,-5%
Cc1cc(C)c(Cn2c3ccccc3c3cnn(CC(=O)NCc4ccccn4)c(=O)c32)c(C)c1,-25%,?,-32%,-28,-2%
SMILES,SKOV3 invasion,HTT promoter inh,HTT-AS promoter,GPR32 ag,NTMT1 inh
Cc1ccc(NC(=O)c2sc3nc4c(cc3c2N)CN(Cc2ccccc2)CC4)cc1,i,6%,2%,116*,-22%
COc1ccc(C(=O)c2oc3ccccc3c2NC(=O)COc2cccc(C)c2C)cc1,?,5%,3%,-6,2%
COc1ccc(S(=O)(=O)N(CC(=O)Nc2cc(C)ccc2OC)Cc2ccccc2)cc1,3%,-39%,-5%,-5,2.5µM*
COc1ccc(-c2nc(SCC(=O)c3ccc(Br)cc3)n[nH]2)cc1,i,-17%,9%,114*,-5%
O=C(NCCc1csc(-c2ccc(F)cc2)n1)c1c(F)cccc1Cl,-4%,?,-22%,45,1%
Cc1ccccc1NC(=O)c1ccc2[nH]c(C)c(C)c2c1,i,73%,?,-4,-10%
CCc1ccc(NC(=O)Cn2nc(C(F)(F)F)c3c2CCCC3)cc1,4%,-21%,-16%,7,3%
COc1ccc(NC(=O)C2CCCN(S(=O)(=O)c3ccc4c(c3)CCCC(=O)N4)C2)cc1OC (stereo not given),i,?,-34%,63*,-6%
COc1ccc(NC(=O)c2sc3nc4c(cc3c2N)CN(Cc2ccccc2)CC4)cc1,-1%,0%,-1%,10,?
O=C(Nc1ccc(N2CCC(N3CCCCC3)CC2)c(C(=O)O)c1)c1ccccc1,?,-7%,18%,26,50µM*
Oc1ccc(-c2nc3ccccn3c2Nc2ccc3c(c2)OCCO3)cc1,-5%,-20%,19%,-12,?
CC(=O)NNc1ncnc2c1cnn2-c1ccccc1,3%,-9%,7%,0,8%
O=C1Nc2ccccc2/C1=C\c1ccc(O)cc1,nt,nt,nt,nt,-18%
COCCCNC(=O)C(=O)Nc1c2c(nn1-c1cccc(Cl)c1)CSC2,3%,-34%,-16%,-50,15%
CC(C)NC(=O)c1ccc(Cn2c(=O)c3cccn3c3cccnc32)cc1,i,-6%,-10%,-12,-1%
Clc1ccc(-c2cn3cc(Cc4ccccc4)sc3n2)cc1,5%,-18%,3%,35,0%
CC(=O)N1c2ccc(S(=O)(=O)NCCC(=O)Nc3ccc(Br)c(C)c3)cc2CC1C (stereo not given),2%,?,-67%,69*,-1%
CC(=O)c1cccc(NC(=O)CN2C(=O)c3ccccc3Sc3ncccc32)c1,i,-15%,?,72*,-2%
CCc1cccc(NC(=O)Cn2c(=O)n(CC(=O)NCCc3ccccc3)c(=O)c3ccccc32)c1,0%,-25%,-31%,81*,-1%
CCOCCCNc1ncnc2c1cnn2-c1ccc(C)c(C)c1,-31%,10%,?,89*,?
